# Screening data as filed in PubChem.
# Mtb UGM inh = blocks M. tuberculosis UGM enzyme. P9WIQ1. purified UGM, fluorescence polarization probe displacement. inhibition, % at 10 µM. 320,000 compounds, 0.06% hits. AID 504406; in the data active = inhibition above about 10%, passing the limit was not always enough
# Target sequence (P9WIQ1 whole entry, looked up): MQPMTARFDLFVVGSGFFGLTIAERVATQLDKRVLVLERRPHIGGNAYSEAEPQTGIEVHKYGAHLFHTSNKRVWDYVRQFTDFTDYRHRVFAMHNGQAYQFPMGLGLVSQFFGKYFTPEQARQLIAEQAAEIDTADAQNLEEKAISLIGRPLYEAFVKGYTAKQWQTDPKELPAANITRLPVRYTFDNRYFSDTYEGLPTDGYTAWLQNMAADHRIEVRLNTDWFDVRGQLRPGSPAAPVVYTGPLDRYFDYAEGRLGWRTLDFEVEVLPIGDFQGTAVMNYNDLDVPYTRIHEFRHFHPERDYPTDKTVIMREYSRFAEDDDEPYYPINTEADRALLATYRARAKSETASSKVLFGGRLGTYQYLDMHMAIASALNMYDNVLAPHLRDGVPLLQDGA
# RecA splice inh = blocks M. tuberculosis RecA intein splicing | cell-free RecA intein splicing, fluorescence | inhibition, % (concentration not given with the values) | 290,000 compounds, 0.75% hits | AID 2221; in the data active = inhibition above about 30%;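 note: 0% = vehicle wells and 100% = reference inhibitor control wells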
# Rv3671c protease = inhibitors of M. tuberculosis serine protease Rv3671c | inhibition, % at 5.96 µM | AID 2606 | 320,000 compounds, 0.048% hits; in the data active = inhibition above about 38%;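 note: extracellular domain of Rv3671c used as enzyme; 0% = enzyme with DMSO and 100% = no enzyme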
# GDH-TPI counter-1 = inhibits GDH-TPI coupling enzymes, artifact for Mtb FBA screen | GDH-TPI coupled enzyme counterscreen, NADH absorbance | inhibition, % at 4.8 µM | 360,000 compounds, 1.2% hits | AID 588335; in the data active = inhibition above about 30%;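 note: 0% = DMSO wells and 100% = wells lacking the enzyme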
# Mtb betalactam = beta-lactam sensitization of Mtb H37Rv; inhibition, % at 25 µM; M. tuberculosis H37Rv growth with meropenem, percent inhibition; AID 434955; 330,000 compounds, 0.27% hits; call rule not given here;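 note: growth measured after seven days incubation then overnight dye step; 0% = bacteria only wells and 100% = bacteria with antibiotic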
# Mtb FBA inh = Mtb fructose-bisphosphate aldolase inhibition | inhibition, % at 1 µM | 360,000 compounds, 2.3% hits | P9WQA3 | purified M. tuberculosis FBA, fluorescence read-out;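 note: 0% = vehicle and 100% = reference inhibitor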
# Mtb FBA inh conf = Mtb FBA inhibition, confirmed; AID 651616; 5,600 compounds, 78% hits; purified M. tuberculosis FBA, fluorescence read-out; shares compounds with Mtb FBA inh; inhibition, % at 1 µM;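 note: 0% = vehicle wells and 100% = reference inhibitor wells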
# GDH-TPI counter-2 = inhibits GDH-TPI coupling enzymes, flagging Mtb FBA hits. inhibition, % at 1 µM. shares compounds with Mtb FBA inh. 5,600 compounds, 81% hits. GDH-TPI coupled enzyme counterscreen, fluorescence; in the data active = inhibition above about 10%
# * = called active by the depositor; / = no result given; + = active, no number. Shown are actives, neighbours in structure and some others; about 4% of the full set was active somewhere. Cut-off read from the data, not from the text of the source, unless noted: active = inhibition above about 27%; inactive = the rest.
SMILES,Mtb UGM inh,RecA splice inh,Rv3671c protease,GDH-TPI counter-1,Mtb betalactam,Mtb FBA inh,Mtb FBA inh conf,GDH-TPI counter-2
CCN(C(=O)COC(=O)c1ccc(Cl)cc1N)C1CCCCC1,-3,1,-3,17,0,31*,93*,87*
O=C1/C(=C/c2ccccc2)Oc2cc(OC(=O)N3CCOCC3)ccc21,1,-1,-1,31,3,2,/,/
COc1cc(C(=O)NCCCNc2nc3cc(C)cc(C)c3cc2C#N)cc(OC)c1OC,0,-13,-2,14,5,32*,85*,55*
O=C(NCc1ccc(F)cc1)c1cc(C2CCCCN2S(=O)(=O)c2ccc(F)cc2F)on1 (centres undefined),/,/,/,7,/,-3,/,/
CCc1nc2cc(NC(=O)C3(C)CCCN(C(C)=O)C3)ccc2o1 (centres undefined),/,/,/,2,/,1,/,/
Cc1cc(=O)oc2cc(NC(=O)c3ccnn3C)ccc12,1,-1,-3,9,1,32*,+,+
COc1ccc(-c2c(C)oc3c(CN4CCN(CCO)CC4)c(O)ccc3c2=O)cc1OC,-5,-7,3,12,-19,31*,64*,58*
CCCc1nnc(NC(=O)CCC(=O)N2CCN(S(=O)(=O)c3ccc(C)cc3)CC2)s1,-1,-1,-4,3,1,1,/,/
CCc1cc(=O)oc2cc(OCc3nn[nH]n3)ccc12,-1,1,-1,8,-1,31*,+,+
N#Cc1c(N)n(CCOC(=O)c2cccc(Br)c2)c2nc3ccccc3nc12,3,-13,-9,6,-6,45*,50*,34*
O=C(NCc1ccccn1)c1ccc(OC2CCN(Cc3ccc(CO)o3)CC2)cc1,1,-4,-9,6,-18,-1,/,/
Cc1cc(-n2c(C)cc(C(=O)COc3ccc4ccc(=O)oc4c3)c2C)no1,-1,-1,-7,3,99,28*,60*,59*
Cc1cc(OCC(=O)OCC(=O)N(C)Cc2ccccc2C)ccc1Cl,1,/,-2,-2,54,-1,/,/
Cc1cc(C)c2cc(C#N)c(NCCCNC(=O)c3ccncc3)nc2c1,/,/,/,-2,/,16,/,/
COc1ccc(N2CCN(S(=O)(=O)c3ccc(OC)c(C(=O)N4CCOCC4)c3)CC2)cc1,0,-2,2,-1,-5,-3,/,/
Cc1ccc(C)c(OCc2cc(C(=O)NC(c3ccccn3)C(F)(F)F)no2)c1 (centres undefined),1,-2,-5,-3,91,3,/,/
Cc1ccc(C=Nc2ccccc2C(N)=O)cc1,1,-3,0,1,-3,65*,83*,74*
COC(=O)c1ccc(C#Cc2ccccc2)o1,-3,2,2,3,-1,58*,49*,57*
Cc1cccc2cc(C#N)c(NCCNC(=S)NCCCN3CCOCC3)nc12,-2,-32,-2,-6,6,31*,146*,108*
CCOC(=O)c1sc2nc(CSc3ccccc3)nc(NCCN(C)C)c2c1C,2,-2,0,4,100,2,/,/
Cc1cc(C)nc(NS(=O)(=O)c2ccc(NC(=O)c3snnc3C)cc2)n1,4,-2,-6,-1,-1,1,/,/
Cc1ccc2cc(-c3noc(C(C)(C)C)n3)c(=O)[nH]c2c1,3,-6,2,15,-21,30*,65*,58*
CC(C)(C)C(=O)Nc1sc2c(c1-c1nc3ccccc3[nH]1)CCCC2,-3,1,5,19,-7,83*,83*,61*
COc1cc(OC)cc(-c2c(-c3cccs3)c3cc(-c4ccc5cc[nH]c5c4)ccc3n2C)c1,-2,/,-2,38*,-3,28*,116*,111*
CCCn1c(O)c(N=NC(=O)CNC(=O)c2cccnc2)c2ccccc21,-3,2,1,6,0,-4,/,/
SMILES,Mtb UGM inh,RecA splice inh,Rv3671c protease,GDH-TPI counter-1,Mtb betalactam,Mtb FBA inh,Mtb FBA inh conf,GDH-TPI counter-2
O=S1(=O)N[C@@H](c2ccccc2)COc2cc(Br)ccc21,/,/,/,7,/,0,/,/
Cc1ccccc1CC1(CO)CCCN(C(=O)CCCN2CCCCC2=O)C1 (centres undefined),4,2,0,3,-7,29*,24,23*
Cc1nc2ccc(NS(=O)(=O)c3ccc(F)c(F)c3)cc2s1,0,/,2,14,-2,4,/,/
COc1ccc2oc(=N)c(C(=O)Nc3ccccc3)cc2c1,3,/,-3,10,87,4,/,/
COCCNC(=O)c1ccc(-c2cn[nH]c2)c2ccoc12,/,/,/,12,/,57*,43*,37*
CC(C)CCNC(=O)c1cc(-c2cccs2)nc2ccccc12,-1,0,-2,11,6,65*,-2,-4
O=C(Nc1nccs1)c1ccc(-c2ccc(F)cc2)o1,-1,0,-11,18,93,4,/,/
CC(=O)c1cccc(OCC(=O)c2cc(C)n(-c3cc(C)on3)c2C)c1,2,3,3,4,8,1,/,/
Cc1nn(C(=O)c2ccco2)c(C)c1Sc1ccc(Cl)cc1,1,0,-3,-2,0,4,/,/
CCn1cc(C(=O)NC(C)C)c(=O)c2cc(F)c(N3CCN(C(=O)c4ccco4)CC3)cc21,-1,-1,-11,7,28,55*,100*,70*
CCCCNc1c(-c2ccc(OC)c(SC(C)CC)c2)nc2ccc(Cl)cn12 (centres undefined),6,/,-2,7,11,7,/,/
CN(c1ccccc1)c1nc(N)c(C#N)c(CC#N)c1C#N,1,-2,-3,24,-7,1,/,/
COc1cccc2sc3ccc(NCc4ccc5c(c4)OCO5)cc3c(=O)c12,0,5,1,13,-5,2,/,/
CN(C)CCNC(=O)c1ccc(-c2cnn(C)c2)c2ccoc12,/,/,/,4,/,85*,104*,94*
CCC(=O)c1ccccc1OCCCn1cncn1,2,/,-7,7,-6,27*,112*,84*
CCOC(=O)c1ccc(NS(=O)(=O)c2cn(C)cn2)cc1,3,-2,-1,-6,6,-1,/,/
CCN(CC)CCNC(=O)CCc1c(C)nc2c(c(C)nn2-c2ccc(C)c(C)c2)c1C,-3,-1,/,1,5,36*,197*,196*
COc1ccc2oc(C(=O)OCC(=O)NC(C)(C#N)C3CC3)c(C)c2c1 (centres undefined),-5,-2,-1,7,0,31*,21,24*
CN(C)S(=O)(=O)c1cccc(NC(=S)N/N=C/C2CC=CCC2)c1 (centres undefined),-1,6,-4,-8,-1,0,/,/
NN=C(c1cccc([N+](=O)[O-])c1)c1cccc([N+](=O)[O-])c1,3,0,3,2,-8,-1,/,/
Cn1c(=O)c2cc(NC(=O)CCc3cccc(Cl)c3)ccc2n1Cc1cccc(C(F)(F)F)c1,/,/,/,-4,/,37*,96*,84*
